Measurements published in the OligoGym collection.

molecular target: SLC10A7; assay: pooled miR-30 sensor sort-seq; sequence = guide strand; conditions: shRNA
Also: reference of the scale not given here.

| Sequence | sensor-assay potency score (higher = more potent) |
| --- | --- |
| TATTGTTGCAACAGCAATGTAG | 0.00955 |
| ATCATGAGGAGTACACTGCTGC | -0.556 |
| TATCTTCGGACAATCTGTCCAA | -0.198 |
| TAAACTATGTTTACTTACCAAA | -1.05 |
| TAAAAGCATAAAACTCAGCTGG | -0.225 |
| TATAGATACAACATTTACTTGC | 0.105 |
| TTACTTACCAAAAAACTTCCAA | 0.24 |
| AACAGTATGAGAACAAGGCTGA | 0.508 |

molecular target: SLC12A1; assay: as above; conditions: shRNA

| Sequence | sensor-assay potency score (higher = more potent) |
| --- | --- |
| TTGAATATTTTGTAGACTCAAC | -1.22 |
| TTTGTGAGGATTTCCAACCAAG | -0.956 |
| TTCCAATGCTAGTCTCTCCTGT | 0.793 |
| TTGATGACAAACATGACTGCAC | 0.915 |
| TTTCTTATATCCAATCACCAGA | -0.816 |
| TTTCTTGTTTATCAACAGCAGT | -1.1 |
| TTGCTCGTGAATCTCAAGCAGG | -0.686 |
| TTGAGTGCTGGCTTCCACCAGT | -0.0176 |
| TATCTTTGATAGTCGCTTCCAA | 0.0928 |
| TTGTGTGAGAATCATAAGCGTG | -0.782 |
| TATGACACTAACTTGAAAGCGA | 0.571 |
| TTGTAGACTCAACTACTTCTTA | -0.589 |
